Results: publication PMC5540273 (PLoS ONE, 2017)

Columns and labels:
Conditions in all cases: concentration: 1 μM, replicates: in singlicate; n = 1
MINK = tested on: T1, MINK
T1 construct: gene MINK1

MKK7 = tested on: MKK7
MKNK1 = tested on: MKNK1
MKNK2 = tested on: MKNK2
MLCK = tested on: T2, MLCK
T2 construct: gene MYLK3

MLK1 = tested on: T3, MLK1
T3 construct: gene MAP3K9

MLK2 = tested on: MLK2
MLK3 = tested on: MLK3
MRCKA = tested on: MRCKA
MRCKB = tested on: T4, MRCKB
T4 construct: gene CDC42BPB

MST1R = tested on: MST1R
MST1 = tested on: T5, MST1
T5 construct: gene STK4

MST2 = tested on: T6, MST2
T6 construct: gene STK3

MST3 = tested on: T7, MST3
T7 construct: gene STK24

MST4 = tested on: MST4
MTOR = tested on: MTOR
MUSK = tested on: MUSK
MYLK2 = tested on: MYLK2
MYLK4 = tested on: MYLK4
MYLK = tested on: MYLK
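Note: KINOMEscan kinase panel screen.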

Compound | %Inh (MINK) [%] | %Inh (MKK7) [%] | %Inh (MKNK1) [%] | %Inh (MKNK2) [%] | %Inh (MLCK) [%] | %Inh (MLK1) [%] | %Inh (MLK2) [%] | %Inh (MLK3) [%] | %Inh (MRCKA) [%] | %Inh (MRCKB) [%] | %Inh (MST1R) [%] | %Inh (MST1) [%] | %Inh (MST2) [%] | %Inh (MST3) [%] | %Inh (MST4) [%] | %Inh (MTOR) [%] | %Inh (MUSK) [%] | %Inh (MYLK2) [%] | %Inh (MYLK4) [%] | %Inh (MYLK) [%]
Nc1cccc(-c2ccc3c(N)n[nH]c3c2)n1 [GSK2192730] | 50 | 0 | 13 | 61 | 76 | 0 | 0 | 0 | 0 | 0 | 33 | 0 | 21 | 9 | 0 | 15 | 4 | 90 | 72 | 34
CN1c2ccc(-c3ccc(C(N)=O)cc3)cc2-c2[nH]ncc2S1(=O)=O | 53 | 3 | 0 | 0 | 0 | 19 | 26 | 3 | 0 | 3 | 0 | 0 | 0 | 0 | 2 | 14 | 0 | 0 | 0 | 73
Cc1ccc(NC(=O)Nc2ccc(Cl)cc2)cc1-c1ccc(C(=O)Nc2ccncc2)cc1 [GSK1398472] | 11 | 21 | 10 | 7 | 0 | 0 | 0 | 15 | 16 | 0 | 20 | 8 | 0 | 0 | 0 | 18 | 11 | 0 | 0 | 2
CNc1nc(-c2ccc3c(N)n[nH]c3c2)cc(N2C[C@@H](C(=O)Nc3ccccc3)CC[C@H]2C)n1 [GSK2298859] | 0 | 0 | 0 | 0 | 0 | 0 | 0 | 28 | 10 | 0 | 26 | 0 | 0 | 0 | 4 | 3 | 0 | 9 | 0 | 11
NS(=O)(=O)c1cccc(N/C=C2\C(=O)Nc3ccc(S(=O)(=O)Cc4c(Cl)cccc4Cl)cc32)c1 [GSK398099] | 80 | 0 | 0 | 12 | 0 | 0 | 0 | 0 | 15 | 0 | 17 | 0 | 1 | 0 | 0 | 11 | 7 | 0 | 1 | 18
CCn1c(-c2ccccc2)nc2cnccc21 [SB-733416] | 0 | 16 | 25 | 28 | 0 | 0 | 3 | 7 | 0 | 14 | 11 | 27 | 6 | 0 | 0 | 31 | 16 | 0 | 2 | 0
COc1cccc(NC(=O)Nc2ccc(C)c(-c3ccc(C(=O)Nc4ccncc4)cc3)c2)c1 [GSK1398474] | 6 | 14 | 4 | 24 | 6 | 10 | 14 | 31 | 13 | 3 | 57 | 18 | 0 | 10 | 0 | 0 | 1 | 4 | 3 | 31
Cc1cnc(N)c(/C=C/c2cncc(C(=O)NCCc3ccc(Cl)cc3Cl)c2)c1.Cl [GSK190937] | 4 | 0 | 0 | 2 | 6 | 0 | 0 | 0 | 5 | 2 | 29 | 0 | 0 | 5 | 0 | 6 | 0 | 0 | 62 | 20
COc1ccc(Nc2nccc(-c3ccc(NC(=O)c4cc5cc(F)ccc5[nH]4)cc3)n2)cc1 [GSK1229496] | 4 | 0 | 14 | 0 | 0 | 0 | 0 | 0 | 17 | 0 | 7 | 0 | 0 | 0 | 0 | 20 | 0 | 0 | 28 | 6
Cc1c(Cn2c3ccccc3n3c(=O)cc(N4CCOCC4)nc23)cccc1C(F)(F)F [GSK2306394] | 0 | 0 | 0 | 6 | 0 | 0 | 2 | 0 | 0 | 0 | 0 | 15 | 12 | 2 | 0 | 3 | 6 | 17 | 0 | 2
